# Assay results reported in the supplement of paper PMC8728848.
# Many of the other results were omitted from the sample, so the strongest signals are more common in it than they were.
# B1: MGL6A (Homo sapiens) (protein)
# chain: MTRTYENFQYLENKVKVQGFKNGPLPLQSLLQRLCSGPCHLLLSLGLGLLLLVIICVVGFQNSKFQRDLVTLRTDFSNFTSNTVAEIQALTSQGSSLEETIASLKAEVEGFKQERQAVHSEMLLRVQQLVQDLKKLTCQVATLNNNGEEASTEGTCCPVNWVEHQDSCYWFSHSGMSWAEAEKYCQLKNAHLVVINSREEQNFVQKYLGSAYTWMGLSDPEGAWKWVDGTDYATGFQNWKPGQPDDWQGHGLGGGEDCAHFHPDGRWNDDVCQRPYHWVCEAGLGQTSQESH
# Key:
# Test in all cases: glycan array binding signal (z-score within array); higher = stronger binding
# Details in all cases: glycan notation: IUPAC condensed, linker removed
# Fuc(a1-2)Gal(b1-3)GalNAc = target: Fuc(a1-2)Gal(b1-3)GalNAc
# Summary of the method: (§1)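 From the Consortium for Functional Glycomics database, 3228 arrays were curated, keeping only those whose protein sequence was available. Binding is given as a within-array Z-score averaged across arrays sharing a protein sequence and across linkers. Negative Z-scores can be read as non-binding.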
# [1] = target: Fuc(a1-2)Gal(b1-4)GlcNAc(b1-6)GalNAc
# Summary of the method: as §1
# [2] = target: Fuc(a1-2)Gal(b1-4)[Fuc(a1-3)]GlcNAc(b1-3)GalNAc
# Summary of the method: as §1
# Fuc(a1-2)[Gal(a1-3)]Gal = target: Fuc(a1-2)[Gal(a1-3)]Gal
# Summary of the method: as §1
# [3] = target: Fuc(a1-2)[Gal(a1-3)]Gal(b1-3)GalNAc
# Summary of the method: as §1
# [4] = target: Fuc(a1-2)[Gal(a1-3)]Gal(b1-4)GlcNAc(b1-6)GalNAc
# Summary of the method: as §1
# [5] = target: Fuc(a1-2)[GalNAc(a1-3)]Gal(b1-3)GalNAc(a1-3)[Fuc(a1-2)]Gal(b1-4)GlcNAc
# Summary of the method: as §1
# [6] = target: Fuc(a1-2)[GalNAc(a1-3)]Gal(b1-4)Glc
# Summary of the method: as §1
# [7] = target: Fuc(a1-2)[GalNAc(a1-3)]Gal(b1-4)GlcNAc(b1-2)Man
# Summary of the method: as §1
# [8] = target: Fuc(a1-2)[GalNAc(a1-3)]Gal(b1-4)[Fuc(a1-3)]GlcNAc
# Summary of the method: as §1
# [9] = target: Fuc(a1-2)[GalNAc(a1-4)]Gal(b1-4)GlcNAc
# Summary of the method: as §1
# [10] = target: Fuc(a1-2)[GalNAc(b1-3)]Gal
# Summary of the method: as §1
# [11] = target: Fuc(a1-3)[Gal(b1-4)]GlcNAc(b1-2)Man(a1-6)[Gal(b1-4)GlcNAc(b1-2)Man(a1-3)]Man(b1-4)GlcNAc(b1-4)GlcNAc
# Summary of the method: as §1
# [12] = target: Gal(a1-3)Gal(b1-3)GlcNAc(b1-6)GalNAc
# Summary of the method: as §1
# [13] = target: Gal(a1-3)Gal(b1-3)[Fuc(a1-4)]GlcNAc(b1-2)Man(a1-3)[Gal(a1-3)Gal(b1-3)[Fuc(a1-4)]GlcNAc(b1-2)Man(a1-6)]Man(b1-4)GlcNAc(b1-4)GlcNAc
# Summary of the method: as §1
# [14] = target: Gal(a1-3)Gal(b1-4)GlcNAc(b1-2)Man(a1-3)[Gal(a1-3)Gal(b1-4)GlcNAc(b1-2)Man(a1-6)]Man(b1-4)GlcNAc(b1-4)GlcNAc
# Summary of the method: as §1
# [15] = target: Gal(a1-3)Gal(b1-4)GlcNAc(b1-6)GalNAc
# Summary of the method: as §1
# [16] = target: Gal(a1-4)Gal(b1-4)GlcNAc(b1-2)Man(a1-3)[Gal(a1-4)Gal(b1-4)GlcNAc(b1-2)Man(a1-6)]Man(b1-4)GlcNAc(b1-4)GlcNAc
# Summary of the method: as §1
# [17] = target: Gal(b1-3)GlcNAc(b1-6)GalNAc
# Summary of the method: as §1
# Gal(b1-4)GlcNAc = target: Gal(b1-4)GlcNAc
# Summary of the method: as §1
# [18] = target: Gal(b1-4)GlcNAc(b1-3)Gal(b1-4)Glc
# Summary of the method: as §1
# [19] = target: Gal(b1-4)GlcNAc(b1-3)Gal(b1-4)GlcNAc(b1-3)GalNAc
# Summary of the method: as §1
# [20] = target: Gal(b1-4)GlcNAc(b1-6)Gal(b1-4)GlcNAc(b1-6)GalNAc
# Summary of the method: as §1
# [21] = target: Gal(b1-4)GlcNAc(b1-6)GalNAc
# Summary of the method: as §1
# GalNAc(b1-3)Gal = target: GalNAc(b1-3)Gal
# Summary of the method: as §1
# [22] = target: GalNAc(b1-3)Gal(a1-6)Gal(b1-4)Glc
# Summary of the method: as §1
# [23] = target: GalNAc(b1-4)GlcNAc(b1-3)GalNAc(b1-4)GlcNAc
# Summary of the method: as §1
# [24] = target: GlcNAc(a1-4)Gal(b1-3)GlcNAc
# Summary of the method: as §1
# [25] = target: GlcNAc(b1-3)Gal(b1-4)GlcNAc(b1-3)Gal(b1-4)GlcNAc
# Summary of the method: as §1
# [26] = target: GlcNAc(b1-3)Gal(b1-4)GlcNAc(b1-3)GalNAc
# Summary of the method: as §1
# [27] = target: Man(a1-3)[Man(a1-6)]Man(b1-4)GlcNAc(b1-4)GlcNAc
# Summary of the method: as §1
# Man(b1-4)GlcNAc = target: Man(b1-4)GlcNAc
# Summary of the method: as §1
# [28] = target: Neu5Ac(a2-3)Gal(b1-3)GlcNAc(b1-3)GalNAc
# Summary of the method: as §1
# [29] = target: Neu5Ac(a2-3)Gal(b1-3)[GlcNAc(b1-6)]GalNAc
# Summary of the method: as §1
# Neu5Ac(a2-3)Gal(b1-4)Glc = target: Neu5Ac(a2-3)Gal(b1-4)Glc
# Summary of the method: as §1
# [30] = target: Neu5Ac(a2-3)Gal(b1-4)GlcNAc(b1-3)Gal(b1-3)GlcNAc
# Summary of the method: as §1
# [31] = target: Neu5Ac(a2-3)Gal(b1-4)GlcNAc(b1-6)GalNAc
# Summary of the method: as §1
# [32] = target: Neu5Ac(a2-3)Gal(b1-4)[Fuc(a1-3)]GlcNAc(b1-6)[Neu5Ac(a2-3)Gal(b1-3)]GalNAc
# Summary of the method: as §1
# [33] = target: Neu5Ac(a2-6)Gal(b1-3)GlcNAc(b1-3)[Gal(b1-4)GlcNAc(b1-6)]Gal(b1-4)Glc
# Summary of the method: as §1
# [34] = target: Neu5Ac(a2-6)Gal(b1-4)GlcNAc(b1-2)Man
# Summary of the method: as §1
# [35] = target: Neu5Ac(a2-8)Neu5Ac(a2-3)[GalNAc(b1-4)]Gal(b1-4)Glc
# Summary of the method: as §1
# [36] = target: Neu5Ac(b2-6)Gal(b1-4)GlcNAc
# Summary of the method: as §1
# [37] = target: Neu5Gc(a2-3)Gal(b1-3)GlcNAc
# Summary of the method: as §1
# [38] = target: Neu5Gc(a2-3)Gal(b1-4)GlcNAc
# Summary of the method: as §1
# [39] = target: Neu5Gc(a2-8)Neu5Ac(a2-3)Gal(b1-4)GlcNAc
# Summary of the method: as §1
binder,measurement,setting,value
B1,glycan array binding signal (z-score),Fuc(a1-2)Gal(b1-3)GalNAc,-0.261
same,glycan array binding signal (z-score),[1],4.02
same,glycan array binding signal (z-score),[2],-0.238
same,glycan array binding signal (z-score),Fuc(a1-2)[Gal(a1-3)]Gal,-0.261
same,glycan array binding signal (z-score),[3],-0.249
same,glycan array binding signal (z-score),[4],-0.27
same,glycan array binding signal (z-score),[5],0.966
same,glycan array binding signal (z-score),[6],0.534
same,glycan array binding signal (z-score),[7],-0.017
same,glycan array binding signal (z-score),[8],-0.22
same,glycan array binding signal (z-score),[9],4.68
same,glycan array binding signal (z-score),[10],4.73
same,glycan array binding signal (z-score),[11],1.06
same,glycan array binding signal (z-score),[12],4.29
same,glycan array binding signal (z-score),[13],-0.221
same,glycan array binding signal (z-score),[14],-0.225
same,glycan array binding signal (z-score),[15],4.16
same,glycan array binding signal (z-score),[16],-0.244
same,glycan array binding signal (z-score),[17],3.91
same,glycan array binding signal (z-score),Gal(b1-4)GlcNAc,-0.075
same,glycan array binding signal (z-score),[18],-0.284
same,glycan array binding signal (z-score),[19],-0.303
same,glycan array binding signal (z-score),[20],-0.256
same,glycan array binding signal (z-score),[21],4.67
same,glycan array binding signal (z-score),GalNAc(b1-3)Gal,4.13
same,glycan array binding signal (z-score),[22],4.47
same,glycan array binding signal (z-score),[23],3.79
same,glycan array binding signal (z-score),[24],-0.306
same,glycan array binding signal (z-score),[25],0.5
same,glycan array binding signal (z-score),[26],-0.327
same,glycan array binding signal (z-score),[27],-0.224
same,glycan array binding signal (z-score),Man(b1-4)GlcNAc,-0.258
same,glycan array binding signal (z-score),[28],-0.273
same,glycan array binding signal (z-score),[29],-1.57
same,glycan array binding signal (z-score),Neu5Ac(a2-3)Gal(b1-4)Glc,-0.45
same,glycan array binding signal (z-score),[30],-0.277
same,glycan array binding signal (z-score),[31],3.89
same,glycan array binding signal (z-score),[32],-0.153
same,glycan array binding signal (z-score),[33],-0.259
same,glycan array binding signal (z-score),[34],-0.302
same,glycan array binding signal (z-score),[35],2.18
same,glycan array binding signal (z-score),[36],-0.277
same,glycan array binding signal (z-score),[37],-0.256
same,glycan array binding signal (z-score),[38],-0.228
same,glycan array binding signal (z-score),[39],-0.273
